Here are results for 40 compounds from PubChem BioAssay (Tox21).

Records with an inconclusive call do not appear. Values without a mark were called inactive. Calls of active or inactive are those of the source. The call rests on the fitted dose curve.
On the % scale 0 is the no-effect control and ±100 the full control effect.

This assay can be described thus: qHTS assay for small molecules that induce genotoxicity in human embryonic kidney cells expressing luciferase-tagged ATAD5 - cell viability (AID 651634). Further: nearly all actives have a fitted effect of over 25% in size. Particulars: HEK293T ATAD5-luc cells viability, CellTiter-Fluor, 15.5 h; series mostly up to 83.3 µM; activity, negative = cytotoxicity: at the top concentration. An excerpt:
National Center for Advancing Translational Sciences [NCATS]
NIH Chemical Genomics Center [NCGC]
U.S. Environmental Protection Agency [EPA]
National Institutes of Environmental Health Sciences [NIEHS]
National Toxicology Program [NTP]
U.S. Food and Drug Administration [FDA]
Enhanced Level of Genome Instability Gene 1 (ELG1; human ATAD5) protein levels increase in response to various types of DNA damage. Using a luciferase reporter-gene tagged with ElG1, a cell-based assay [developed by Kyungjae Myung, NHGRI, NIH] was used to measure the induction of ATAD5 in human embryonic kidney cells (HEK293T). So, increase in luciferase activity can be used to identify the compounds that cause genetic stress. In addition to genotoxicity, these cells were also used to test for cytotoxicity by measuring the protease activity within live cells.
Tox21 Assay Protocol Summary:
For cytotoxicity screening, 2,000 cells in 5 uL/well were dispensed into white, solid-bottom 1536-well plates using a Multidrop Combi (Thermo Scientific) dispenser. Following transfer of 23 nL compound or DMSO vehicle by a pin tool, the plates were incubated 15.5 hr at 37C and 5% CO2. 1 ul CellTiter-Fluor reagent (Promega, Madison, WI) was then added to each plate and following 30 min incubation at 37C, fluorescence intensity was quantified on a ViewLux CCD-based plate reader.
In general terms: qHTS replaces the single test concentration by a dilution series.
Consider `Cc1cc(O)cc2c1O[C@](C)(CCC[C@H](C)CCC[C@H](C)CCCC(C)C)CC2`, for which the Potency entry was “inactive”.
On to `COc1c(N2C[C@@H]3CCCN[C@@H]3C2)c(F)cc2c(=O)c(C(=O)O)cn(C3CC3)c12`, for which the Potency entry is “inactive”.
With `Brc1c(NC2=NCCN2)ccc2nccnc12`, the “activity, negative = cytotoxicity” value was 19.4%.
Consider `CCOc1ccc(C(=O)OCCN(CC)CC)cc1`, for which the “activity, negative = cytotoxicity” value is -6.5%.
The same measure, in the same setting: the same measure for `CC1=CC(C)C(C=O)CC1` (stereo not given): 18.7%.
On to `CCOC(=O)Nc1ccc(NCc2ccc(F)cc2)nc1N`, for which the Potency entry is “inactive”.
As to `NC(CSCC(=O)O)C(=O)O` (stereo not given), the “activity, negative = cytotoxicity” value is 29.1%.
The same measure, in the same setting: the same measure for `NC(=O)c1ccc(N)cc1`: 3.26%; for `CCCCCCCCCCCCN(CCCCCCCCCCCC)CCCCCCCCCCCC`: 14.7%.
In the case of `CC(C)(c1ccc(O)cc1)c1ccc(O)cc1`, the Potency entry is “inactive”.
In the case of `CCn1ccnc1CC1COc2ccccc2O1` (stereo not given), the “activity, negative = cytotoxicity” value is 42.2%.
On the same count and under the same terms, as for `CCOC(=O)c1cccc(N)c1`, the figure is 16%; as for `CCCCCSCCCCC`, 11.6%.
Take `CC(=O)OCC(CCn1cnc2cnc(N)nc21)COC(C)=O`: the “activity, negative = cytotoxicity” value is 16.6%.
Still for that read-out and setting: as for `O=[N+]([O-])c1ccc(F)cc1F`, the figure is 11.2% [at 95.3 µM]; as for `CC(C)CCCC(C)N` (stereo not given), 10.5%; as for `Cc1ccc(=O)n(-c2ccccc2)c1`, 13.2%.
The same measure, in the same setting: the same measure for `CC(C)(CC(=O)O)C(=O)O`: 15.8%.
Same read-out and setting: as for `Cc1cccc(C)c1NC(=O)C(C)N` (stereo not given), the figure is 20.8% [at 39.1 µM]; as for `CC(=O)OC/C=C(\C)CC/C=C(\C)CCC=C(C)C`, 7.46%.
With `N=C(N)c1ccc(OCCCOc2ccc(C(=N)N)cc2)cc1`, the “activity, negative = cytotoxicity” value was -18.6%.
For the compound `O=C[C@H](O)[C@@H](O)[C@H](O)[C@H](O)CO`, the Potency entry was “inactive”.
As to `Cc1c(NC(C)C)c(=O)n(-c2ccccc2)n1C`, the “activity, negative = cytotoxicity” value was 8.98%.
For the compound `OC(CCN1CCCCC1)(c1ccccc1)C1CC2C=CC1C2` (stereo not given), the Potency result was “inactive”.
Consider `O=C1CC2CC1C1CCCC21` (stereo not given), for which the “activity, negative = cytotoxicity” value is 12.1%.
For the compound `CN(C)CCCN1c2ccccc2CCc2ccc(Cl)cc21`, the Potency entry was “inactive”.
With `CC(C)CNCC(C)C`, the “activity, negative = cytotoxicity” value is 6.27%.
Same read-out and setting: as for `OCCOc1ccc(OCCO)cc1`, the figure is 10.9% [at 95.3 µM].
On the same count and under the same terms, as for `NS(=O)(=O)c1ccc(C(=O)O)cc1`, the figure is 10.3%.
The same measure, in the same setting: the same measure for `c1cnc(N2CCN(Cc3ccc4c(c3)OCO4)CC2)nc1`: 12.5%.
As for `O=Cc1cccc([N+](=O)[O-])c1`, the “activity, negative = cytotoxicity” value is 12.8%.
The same measure, in the same setting: the same measure for `c1ccc([C@H]2CN3CCSC3=N2)cc1`: 21.3%; for `O=C(O)Cc1ccc(CCNS(=O)(=O)c2ccc(Cl)cc2)cc1`: 12.7%; for `CCc1nccnc1CC`: 15.6% [at 39.1 µM].
Same read-out and setting: as for `C=COCC1CCC(CO)CC1` (stereo not given), the figure is -25%.
Still for that read-out and setting: as for `CC(=O)Nc1c(I)cc(I)c(C(=O)O)c1I`, the figure is -10.2%; as for `CN(C)CCCSc1ccccc1NC(=O)/C=C/c1ccccc1`, 18.2%.
Regarding `CCOC(=O)[C@H](CCc1ccccc1)N[C@@H](C)C(=O)N1[C@H](C(=O)O)C[C@@H]2CCC[C@@H]21`, the “activity, negative = cytotoxicity” value is 6.38%.
The same measure, in the same setting: the same measure for `C=CCOCC(CC)(CO)COCC=C`: 27.1%; for `Cc1cccn2c(=O)c(-c3nnn[nH]3)cnc12`: 18.6%.
